Data as given in PubChem BioAssay AID463198 (Broad Institute, 2010).
The list shows a part of the results. Values without a mark were called inactive. Activity calls are given as the source filed them.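 Rule for the calls: active = fitted AC50 no greater than ten times the top concentration tested (cut at about 17 µM in these data); inconclusive = flat fit with 30 to 70% signal change, or an unreliable fit; inactive = AC50 beyond ten times the top concentration tested.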

Assay: compound competition with acridine orange for DNA – biochemical, fluorescence polarization, cell-free, counter-screen for LANA–histone interaction inhibitor project, dose response (AID 463198)
Settings: acridine orange-DNA binding

SMILES	AC50
O=S(=O)(Nc1cc(Cl)ccc1N1CCOCC1)c1ccccc1Cl	> 35 µM
CN1C(=O)c2cccc3c(N)ccc(c23)C1=O	7.65 µM (active)
COc1ccc(C2C=C(c3ccc(Br)cc3)Nc3nc(NS(C)(=O)=O)nn32)cc1 (centres undefined)	> 35 µM
Cc1nn(C)cc1N1C(=O)c2cccc3c(N)ccc(c23)C1=O	4.91 µM (active)
